Data reported in PubChem BioAssay (NCATS).
Records with an inconclusive call do not appear. Unmarked numbers belong to inactive results. Calls of active or inactive are those of the source. Calls come from the whole dose curve; as a rule, active = well fitted inhibition curve with a large enough effect; inconclusive = small, poorly fitted or top-dose-only effect; inactive = flat fitted curve, though single readings scatter.

Tested on: MKL-2
Assay: qHTS assay to identify novel small-molecules to repurpose for Merkel cell carcinoma treatment (AID 1296009); note: nearly all actives have a fitted effect of over 60% in size
Settings: MCC and control cell lines, CellTiter-Glo viability, 72 h; series mostly up to 46 µM; activity change, negative = cytotoxicity: at the top concentration
Outline: (§1)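 Cell viability measured by CellTiter-Glo following 72 hr compound treatment at 37 degree celsius, with NPC and MIPE libraries tested in 8- and 11-point concentration series.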
% is set by controls: 0 for no effect and ±100 for the full control effect; potency is the fitted concentration of half-maximal effect.

SMILES | Potency | activity change, negative = cytotoxicity [%]
C[n+]1c2cc(N)ccc2cc2ccc(N)cc21 (tested in a mixture with another compound) | 0.75 µM (active) | 
CC(=O)c1ccc2c(c1)N(CCCN1CCC(CCO)CC1)c1ccccc1S2 | 21.1 µM (active) | 
CCCCOc1ccc(OCCCN2CCOCC2)cc1 |  | -21.4
CC(=O)[C@H]1CC[C@H]2[C@@H]3C[C@H](C)C4=CC(=O)CC[C@]4(C)[C@H]3[C@@H](O)C[C@]12C |  | -6.51
CC(=O)N/N=C/c1ccc([N+](=O)[O-])o1 | 6.68 µM (active) | 
COc1cc2c(cc1OC)[C@@H]1CC(=O)[C@@H](CC(C)C)CN1CC2 |  | 5.13
CC(=O)Oc1ccc(C(c2ccc(OC(C)=O)cc2)c2ccccn2)cc1 |  | -1
CN(C/C=C/c1ccccc1)Cc1cccc2ccccc12 |  | -27.6
OC(CCN1CCCCC1)(c1ccccc1)c1ccccc1 |  | -3.65
Cc1ccccc1C(=O)Nc1ccc(C(=O)N2CCCC(N(C)C)c3ccccc32)cc1 (configuration not stated) |  | -23
CN1CCC(=C2c3ccccc3Sc3ccccc32)CC1 | 13.3 µM (active) | 
CC1(C)O[C@@H]2C[C@H]3[C@@H]4CCC5=CC(=O)CC[C@]5(C)[C@@]4(F)[C@@H](O)C[C@]3(C)[C@]2(C(=O)CCl)O1 |  | -8.14
COC1=CC(=O)C[C@@H](C)[C@]12Oc1c(Cl)c(OC)cc(OC)c1C2=O |  | -17
COc1cccc2c1C(=O)c1c(O)c3c(c(O)c1C2=O)C[C@@](O)(C(C)=O)C[C@@H]3O[C@H]1C[C@H](N)[C@H](O)[C@H](C)O1 | 0.0106 µM (active) | 
CCCCCCCCCCCCCCCC[N+](C)(C)CC | 0.0473 µM (active) | 
CCCCCCC[N+](CC)(CC)CCCCc1ccc(Cl)cc1 | 0.237 µM (active) | 
CN(C)C(=S)SC(=S)N(C)C | 3.35 µM (active) | 
CC1(C)O[C@@H]2C[C@H]3[C@@H]4C[C@H](F)C5=CC(=O)C=C[C@]5(C)[C@H]4[C@@H](O)C[C@]3(C)[C@]2(C(=O)CO)O1 |  | 0.864
C=C(CC)C(=O)c1ccc(OCC(=O)O)c(Cl)c1Cl | 15 µM (active) | 
C/C=C(/C(=C/C)c1ccc(O)cc1)c1ccc(O)cc1 |  | -25.2
C[C@@H]1C[C@H]2[C@@H]3CCC4=CC(=O)C=C[C@]4(C)[C@@]3(F)[C@@H](O)C[C@]2(C)[C@H]1C(=O)CO |  | -0.059
CCCCCC=CCC=CCCCCCCCC(=O)OCC | 15 µM (active) | 
CN(C)CC/C=C1\c2ccccc2Sc2ccc(Cl)cc21 | 11.9 µM (active) | 

Tested on: NIH3T3
Assay: as above
Settings: MCC and control cell lines, CellTiter-Glo viability, 72 h; at 44.8 µM (top of the series) unless noted
Outline: as §1

SMILES | outcome
CC(=O)[C@H]1CC[C@H]2[C@@H]3C[C@H](C)C4=CC(=O)CC[C@]4(C)[C@H]3[C@@H](O)C[C@]12C | inactive
COc1cc2c(cc1OC)[C@@H]1CC(=O)[C@@H](CC(C)C)CN1CC2 | inactive
CCCCCC=CCC=CCCCCCCCC(=O)OCC | inactive

Tested on: UISO
Assay: as above
Settings: MCC and control cell lines, CellTiter-Glo viability, 72 h; series mostly up to 46 µM; activity change, negative = cytotoxicity: at the top concentration
Outline: as §1

SMILES | Potency | activity change, negative = cytotoxicity [%]
C[n+]1c2cc(N)ccc2cc2ccc(N)cc21 (tested in a mixture with another compound) | 2.99 µM (active) | 
COc1cc2c(cc1OC)C(C(C(=O)N(CCc1ccc(OC)c(OC)c1OC)CCc1ccc(OC)c(OC)c1OC)c1ccccc1)=NCC2 (configuration not stated) |  | -28.7
C[C@H]1C[C@H]2[C@@H]3CCC4=CC(=O)C=C[C@]4(C)[C@@]3(Cl)[C@@H](O)C[C@]2(C)[C@@]1(O)C(=O)CO |  | 7.59
CCCCOc1ccc(OCCCN2CCOCC2)cc1 |  | -9.31
CC(=O)[C@H]1CC[C@H]2[C@@H]3C[C@H](C)C4=CC(=O)CC[C@]4(C)[C@H]3[C@@H](O)C[C@]12C |  | 6.67
COc1cc2c(cc1OC)[C@@H]1CC(=O)[C@@H](CC(C)C)CN1CC2 |  | 22.7
C=C1C[C@H]2[C@@H]3C=C(C)C4=CC(=O)CC[C@]4(C)[C@H]3CC[C@]2(C)[C@@]1(OC(C)=O)C(C)=O |  | -1.77
OC(CCN1CCCCC1)(c1ccccc1)c1ccccc1 |  | -3.63
Cc1ccccc1C(=O)Nc1ccc(C(=O)N2CCCC(N(C)C)c3ccccc32)cc1 (configuration not stated) |  | -7.55
CC1(C)O[C@@H]2C[C@H]3[C@@H]4CCC5=CC(=O)CC[C@]5(C)[C@@]4(F)[C@@H](O)C[C@]3(C)[C@]2(C(=O)CCl)O1 |  | 21
COc1cccc2c1C(=O)c1c(O)c3c(c(O)c1C2=O)C[C@@](O)(C(C)=O)C[C@@H]3O[C@H]1C[C@H](N)[C@H](O)[C@H](C)O1 | 0.211 µM (active) | 
CCCCCCCCCCCCCCCC[N+](C)(C)CC | 0.668 µM (active) | 
O=C1[C@H]2CCCC[C@H]2C(=O)N1CCCCN1CCN(c2nsc3ccccc23)CC1 | 10.6 µM (active) | 
CCCCCCC[N+](CC)(CC)CCCCc1ccc(Cl)cc1 | 4.73 µM (active) | 
CN(C)C(=S)SC(=S)N(C)C | 1.19 µM (active) | 
CC1(C)O[C@@H]2C[C@H]3[C@@H]4C[C@H](F)C5=CC(=O)C=C[C@]5(C)[C@H]4[C@@H](O)C[C@]3(C)[C@]2(C(=O)CO)O1 |  | 18.3
C/C=C(/C(=C/C)c1ccc(O)cc1)c1ccc(O)cc1 |  | -15.3
C[C@@H]1C[C@H]2[C@@H]3CCC4=CC(=O)C=C[C@]4(C)[C@@]3(F)[C@@H](O)C[C@]2(C)[C@H]1C(=O)CO |  | 24.6
c1ccc(CNCCNCc2ccccc2)cc1 |  | -7.87
CCCCCC=CCC=CCCCCCCCC(=O)OCC |  | -22.4
CCN(CCCc1ccccc1)CCCc1ccccc1 |  | -5.82
